A short description of test [1]: qHTS assay to identify small molecule agonists of the vitamin D receptor (VDR) signaling pathway - cell viability counter screen (AID 743224). Further: series mostly up to about 63 µM; nearly all actives have a fitted effect of over 50% in size. In outline: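 Compounds were pin-transferred onto VDR-bla cells plated 4 h earlier; following 16 h incubation at 37C, cell viability was quantified by CellTiter-Glo luminescence after 30 min at room temperature.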
Background: qHTS replaces the single test concentration by a dilution series.

Test [2] can be described thus: qHTS assay to identify small molecule antagonists of the vitamin D receptor (VDR) signaling pathway - cell viability counter screen (AID 743225). Further: nearly all actives have a fitted effect of over 50% in size. In outline: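 Read-out: CellTiter-Glo luminescence measured 30 min after reagent addition at room temperature. Cells were VDR-bla HEK 293T exposed 16 h at 37C, 5% CO2, to compound with 3 nM final calcitriol agonist.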
The nature of test [3]: qHTS assay to identify small molecule agonists of the NFkB signaling pathway (AID 1159509; active means well fitted curve in the direction sought with a large enough effect in the signal ratio in the repeat runs, not every such curve was filed as active; the % refers to the signal ratio; further: series mostly up to about 61 µM). In outline: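 Beta-lactamase reporter assay run in quantitative high-throughput format on an NF-kB-responsive ME-180 line, with 5 hr compound treatment and a FRET-based blue/green fluorescence readout.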
Test [4] in a line: qHTS assay to identify small molecule agonists of the NFkB signaling pathway - cell viability counter screen (AID 1159515; calls by dose curve; further: series mostly up to about 61 µM; nearly all actives have a fitted effect of over 55% in size). The method in brief: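 Parallel cytotoxicity counter screen in ME-180 cells carrying an NFkB-response-element beta-lactamase reporter, 2,000 cells/well. Compound exposure lasted 5 hr at 37 C, 5% CO2. Cell viability was quantified by CellTiter-Glo luminescence.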

A short description of test [5]: qHTS assay to identify small molecule agonists of the endoplasmic reticulum stress response signaling pathway (AID 1159516; active means well fitted activation curve with a large enough effect in the signal ratio in the repeat runs, not every such curve was filed as active; the % refers to the signal ratio). The method in brief: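 Using a HeLa line with an ESRE-driven beta-lactamase gene, agonist activity was measured by FRET substrate fluorescence (460 and 530 nm emission) after cells were treated with compounds for 5 hr at 37 C and 5% CO2.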
Test [6] can be described thus: qHTS assay to identify small molecule antagonists of the retinoid-related orphan receptor gamma (ROR-gamma) signaling pathway - cell viability counter screen (AID 1159520). Further: nearly all actives have a fitted effect of over 50% in size. In outline: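 Cytotoxicity was read from cellular ATP (CellTiter-Glo luminescence) after 16 hr at 37 C with 1 uM doxycycline induction. The inducer was added 2 hr after compound transfer to Tet-on ROR gamma CHO cells.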

Test [7] is described as follows: qHTS assay to identify small molecule agonists of the AP-1 signaling pathway - cell viability counter screen (AID 1159525; calls by dose curve; further: nearly all actives have a fitted effect of over 55% in size). The method in brief:
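Intracellular ATP by Cell Titer Glo luminescence (30 min, RT) in the same ME-180 AP-1-bla wells after the 5 h compound exposure at 37 °C. Normalised to tetra n-octyl ammonium bromide and DMSO controls.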

Test [8] can be described thus: qHTS assay to identify small molecule agonists of the AP-1 signaling pathway (AID 1159526; calls by dose curve).
The target in test [9] is Retinoic acid receptor RXR-alpha (Homo sapiens) (UniProt P19793). The test can be described thus: qHTS assay to identify small molecule agonists of the RXR signaling pathway (AID 1159527; calls by dose curve; further: nearly all actives have a fitted effect of over 35% in size). The method in brief: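 Read-out: beta-lactamase FRET ratio (405 nm excitation, 460 and 530 nm emission) after 2 hr substrate loading at room temperature. Cells were RXR-alpha-UAS-bla HEK 293T treated with compounds for 16 hr in 2% charcoal-stripped FBS medium.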
Sequence of Retinoic acid receptor RXR-alpha (Homo sapiens) (P19793 whole entry, looked up): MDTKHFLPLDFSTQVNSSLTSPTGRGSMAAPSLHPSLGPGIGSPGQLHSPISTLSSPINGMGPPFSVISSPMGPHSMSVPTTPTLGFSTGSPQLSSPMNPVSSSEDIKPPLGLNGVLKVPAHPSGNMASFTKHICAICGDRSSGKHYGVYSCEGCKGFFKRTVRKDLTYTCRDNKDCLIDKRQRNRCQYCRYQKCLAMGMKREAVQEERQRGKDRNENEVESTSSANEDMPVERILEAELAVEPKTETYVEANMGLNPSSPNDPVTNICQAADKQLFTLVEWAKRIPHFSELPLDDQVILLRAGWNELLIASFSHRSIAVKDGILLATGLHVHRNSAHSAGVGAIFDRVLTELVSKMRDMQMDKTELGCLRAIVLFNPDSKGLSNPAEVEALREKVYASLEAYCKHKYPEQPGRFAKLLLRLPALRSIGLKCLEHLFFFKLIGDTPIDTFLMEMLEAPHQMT

A short description of test [10]: qHTS assay to identify small molecule agonists of the RXR signaling pathway - cell viability counter screen (AID 1159529). Further: series mostly up to about 77 µM; nearly all actives have a fitted effect of over 50% in size. The method in brief: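 HEK 293T RXRa-bla cells, 2% CS-FBS; 5 h settle; cpd 16 h 37 C, 5% CO2; CellTiter-Glo 30 min RT, luminescence. Tetraoctyl ammonium bromide as positive control.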
Test [11] is described as follows: qHTS assay to identify small molecule antagonists of the retinoid acid receptor (RAR) signaling pathway - cell viability counter screen (AID 1159551). Further: nearly all actives have a fitted effect of over 35% in size. In outline:
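ATP-based viability, C3RL4 cells, 6 h at 37 C with 1 uM final retinol co-added after compound; luminescence read 30 min post CellTiter-Glo, RT.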

The nature of test [12]: qHTS assay to identify small molecule antagonists of the retinoic acid receptor (RAR) signaling pathway (AID 1159552; further: nearly all actives have a fitted effect of over 50% in size). The method in brief: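 Cells of the C3RL4 line were seeded, incubated overnight, then dosed with compounds in DMSO followed immediately by retinol (1 uM final). Six hours later luciferase detection reagent went in; signal was measured after 30 min at RT.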

Test [13] is described as follows: qHTS assay to identify small molecule antagonists of the estrogen related receptor (ERR) signaling pathway from Tox21 library - cell viability counter screen (AID 1224834). Further: nearly all actives have a fitted effect of over 30% in size. The method in brief:
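Compounds in DMSO were pinned onto ERR cells that had been incubated for 6 h, and the plates were held at 37 C for 17.5 h. CellTiter-Fluor reagent was then added and fluorescence was measured after 30 min.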

In test [14] the target is Luciferin 4-monooxygenase (Photinus pyralis) (UniProt P08659). The test can be described thus: qHTS assay to identify small molecule inhibitors of firefly luciferase (AID 1224835). Further: series mostly up to about 120 µM; nearly all actives have a fitted effect of over 25% in size. In outline: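 Inhibition of purified Photinus luciferase is measured by luminescence. Substrate levels (D-luciferin, ATP) sit at their KM values. Each compound is tested in a concentration series.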
Sequence of Luciferin 4-monooxygenase (Photinus pyralis) (P08659 whole entry, looked up): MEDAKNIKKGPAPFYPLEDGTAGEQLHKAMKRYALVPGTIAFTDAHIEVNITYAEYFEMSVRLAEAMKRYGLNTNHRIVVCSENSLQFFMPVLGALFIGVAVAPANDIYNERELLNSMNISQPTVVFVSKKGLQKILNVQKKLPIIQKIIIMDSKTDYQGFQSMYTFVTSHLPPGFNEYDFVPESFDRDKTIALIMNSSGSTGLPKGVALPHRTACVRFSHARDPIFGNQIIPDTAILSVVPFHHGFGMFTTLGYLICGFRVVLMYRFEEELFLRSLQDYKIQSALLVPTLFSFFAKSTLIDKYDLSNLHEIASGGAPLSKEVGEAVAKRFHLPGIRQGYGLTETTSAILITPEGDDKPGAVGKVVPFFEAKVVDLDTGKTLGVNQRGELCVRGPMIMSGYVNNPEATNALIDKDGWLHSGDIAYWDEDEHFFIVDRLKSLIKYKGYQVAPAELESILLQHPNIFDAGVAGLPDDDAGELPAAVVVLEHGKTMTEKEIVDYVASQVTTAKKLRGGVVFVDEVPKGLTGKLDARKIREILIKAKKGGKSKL

Test [15] in a line: qHTS assay to identify small molecule agonists of the constitutive androstane receptor (CAR) signaling pathway - cell viability counter screen (AID 1224836). Further: series mostly up to about 92 µM; nearly all actives have a fitted effect of over 45% in size. The method in brief:
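HepG2-CYP2B6-hCAR, 2500 cells/well, 4 h pre-incubation; cpd 15 conc + PK11195 0.75 uM final; 23 h, 37 C/5% CO2; CellTiter-Fluor, fluorescence.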

A short description of test [16]: qHTS assay to identify small molecule antagonists of the constitutive androstane receptor (CAR) signaling pathway - cell viability counter screen (AID 1224837). Further: series mostly up to about 92 µM; nearly all actives have a fitted effect of over 45% in size. The method in brief: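 Cells are seeded, rested 4 hr at 37 C/5% CO2, dosed with compound (15-point series) and 50 nM CITCO, incubated a further 23 hr, and then CellTiter-Fluor reagent is added before fluorescence is read. The line is HepG2 with stable hCAR and CYP2B6-2.2kb.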

Test [17] has as its target Nuclear receptor subfamily 1 group I member 3 (Homo sapiens) (UniProt Q14994). The test can be described thus: qHTS assay to identify small molecule antagonists of the constitutive androstane receptor (CAR) signaling pathway (AID 1224838).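 Further: HepG2 cells stably expressing hCAR with CYP2B6 luciferase reporter stimulated by CITCO; nearly all actives have a fitted effect of over 40% in size.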 Further: potency means the concentration at half of the fitted maximal effect. The method in brief:
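Luminescence from a CYP2B6-2.2kb promoter reporter in hCAR-expressing HepG2 cells reflects CAR signaling. Cells received compounds at 15 concentrations and 50 nM CITCO (final), then incubated 24 h at 37 C/5% CO2.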

Test [18] is described as follows: qHTS assay to identify small molecule agonists of the endoplasmic reticulum stress response signaling pathway - cell viability counter screen (AID 1159517; calls by dose curve). The method in brief: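 After overnight attachment, ESRE-bla HeLa cells were treated with Tox21 library compounds for 5 hr. CellTiter-Glo luminescence, read 30 min post-addition at room temperature, reported viability.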

In test [19] the target is Nuclear receptor ROR-gamma (Homo sapiens) (UniProt P51449). The test can be described thus: qHTS assay to identify small molecule antagonists of the retinoid-related orphan receptor gamma (ROR-gamma) signaling pathway (AID 1159521). In outline: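 CHO Tet-on RORγ, RORE-luc reporter. Cpd 2 h pre-incubation, then dox hyclate 1 uM final, 16 h, 37 C/5% CO2. ONE-Glo luminescence; decrease = antagonist.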

Test [20] in a line: qHTS assay to identify small molecule agonists of the retinoic acid receptor (RAR) signaling pathway (AID 1159553). The method in brief: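 Quantitative high-throughput format: the Tox21 10K library was tested on C3RL4 RARE-luciferase cells for 6 hr at 37 C and 5% CO2, with luminescence measured after a 30 min room-temperature reagent step.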

Records with an inconclusive call do not appear. A number with no mark means an inactive call. The source made the active and inactive calls. Unless noted, the call rests on the fitted dose curve; in most records, active means well fitted curve in the direction sought with a large enough effect in the repeat runs; inconclusive means weak or mixed curves; inactive means no such curve, though single readings can be large; an effect the other way counts as inactive or inconclusive.

Sequence of Nuclear receptor subfamily 1 group I member 3 (Homo sapiens) (Q14994 whole entry, looked up): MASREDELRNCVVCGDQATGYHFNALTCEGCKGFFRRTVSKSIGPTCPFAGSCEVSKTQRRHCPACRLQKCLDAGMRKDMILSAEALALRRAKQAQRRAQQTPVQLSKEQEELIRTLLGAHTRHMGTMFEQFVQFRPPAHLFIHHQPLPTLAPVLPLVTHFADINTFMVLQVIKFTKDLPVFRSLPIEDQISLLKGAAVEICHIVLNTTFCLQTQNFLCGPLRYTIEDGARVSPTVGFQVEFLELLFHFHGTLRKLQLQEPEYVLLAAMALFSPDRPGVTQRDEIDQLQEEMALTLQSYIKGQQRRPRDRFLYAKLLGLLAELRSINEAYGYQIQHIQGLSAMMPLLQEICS

As to `C=C(C)c1cccc(C(C)(C)N=C=O)c1`, the outcome in test [1], in test [2], in test [3], in [4], in [5] and in [6] was inactive. In addition, the outcome in test [7], in [8], in test [10], in test [11], in test [12] and in [13] was inactive. Also, the compound was called inactive in [15] and in test [16]. In addition, the Potency entry in test [9] and in test [14] was “inactive” in each case. In addition, the Potency in [17] is 7.7 µM (active).
Turning to `COc1nc(N)nc2nc[nH]c12`, the compound was called inactive in test [1], in [4], in [5], in test [18], in test [6] and in test [19]. Moreover, the compound was classed as inactive in test [7], in test [8], in test [10], in test [11], in test [12] and in test [13]. The compound was classed as inactive in test [15] and in test [16]. The Potency result in test [9], in [20], in test [14] and in test [17] was “inactive” throughout.
Take `CCCCOCCOC(=O)COc1ccc(Cl)cc1Cl`: the outcome in test [1], in test [2], in test [3], in test [4], in test [5] and in test [6] was inactive. Further, the result in [7], in [8], in test [10], in [11], in [12] and in test [13] was inactive. Besides, the result in test [15] and in test [16] was inactive. Further, the Potency entry in test [9], in test [20], in test [14] and in test [17] was “inactive” throughout.
With `O=C(CCCCC(=O)Nc1c(I)cc(I)c(C(=O)O)c1I)Nc1c(I)cc(I)c(C(=O)O)c1I`, the outcome in test [1], in [2], in test [3], in [4], in test [5] and in [6] was inactive. In addition, the outcome in test [19], in test [7], in [8], in test [10], in test [11] and in test [12] was inactive. Besides, the compound was called inactive in test [13], in test [15] and in [16]. The Potency result in [9], in test [20], in [14] and in test [17] was “inactive” each time.
As to `O=NN(CCCl)C(=O)NC1CCCCC1`, the result in [1], in test [2], in [3], in test [4], in [5] and in [6] was inactive. For the same compound, the result in test [19], in test [8], in test [10], in test [11], in [12] and in test [15] was inactive. The result in [16] was inactive. Further, the Potency entry in test [9], in [14] and in [17] was “inactive” in each case.
Consider `COc1cc(OC)nc(O[C@H](C(=O)O)C(OC)(c2ccccc2)c2ccccc2)n1`, for which the call in test [1], in [2], in test [3], in test [4], in test [5] and in test [6] was inactive. The outcome in test [19], in test [8], in test [10], in [11], in [12] and in test [13] was inactive. The call in [15] and in [16] was inactive. Also, the Potency entry in test [9], in [20], in test [14] and in test [17] was “inactive” each time.
Regarding `CC(=O)CC(=O)OC(C)(C)C`, the result in [1], in test [2], in test [3], in test [4], in test [5] and in test [6] was inactive. Further, the call in test [19], in [8], in [10], in test [11], in test [12] and in test [13] was inactive. For the same compound, the result in [15] and in test [16] was inactive. Further, the Potency result in test [9], in [20], in test [14] and in test [17] was “inactive” in each case.

Values taken from PubChem BioAssay (Tox21).
